Screening results as filed in PubChem.
ssDAF12 agonist: activates DAF-12 receptor from parasite S. stercoralis; HEK293 ssDAF-12/GRIP1 lit1-tk-luc reporter, luminescence; % of 3 µM dafachronic acid response; activation, % at 6.8 µM; 370,000 tested, 1% active; AID 652126;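 active = activation above the mean over all tested compounds plus 3 SD, cut at about 0.9% in these data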;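 note: 0% = DMSO-only wells and 100% = 3 µM delta7-dafachronic acid wells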
hcDAF12 agonist: activates DAF-12 receptor from parasite H. contortus. HEK293 hcDAF-12 lit1-tk-luc reporter, luminescence; 0% DMSO, 100% Δ7-dafachronic acid. activation, % at 6.8 µM. 370,000 tested, 1.4% active. AID 652067;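 active = activation above the mean of all tested compounds plus 3 SD, cut at about 5.5% in these data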;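 note: 100% = response to 3 µM Δ7-dafachronic acid high control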
SMARCA2 act: SMARCA2 function activation, primary screen | 370,000 tested, 1% active | activation, % at 9.1 µM | MG213 cells, MMTV-luciferase reporter, dexamethasone, overnight | AID 652017; in the data active = activation above about 7.8%;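 note: 0% = vehicle wells and 100% = reference activator wells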
DAX1 inh-1: DAX1 (NR0B1) inhibition, primary screen. inhibition, % at 6.8 µM. 370,000 tested, 1.1% active. HEK293T StAR-luciferase reporter, SF-1/DAX-1 repression relief. AID 652010;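 active = inhibition above the mean over all tested compounds plus 3 SD, cut at about 3.6% in these data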;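 note: 0% = DAX-1 cells with DMSO and 100% = cells lacking DAX-1 with DMSO; higher inhibition means more luminescence from relief of DAX-1 repression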
DAX1 inh-2: inhibitors of human orphan nuclear receptor DAX1 (NR0B1); P51843; HEK293 Gal4-DAX1 luciferase reporter, luminescence; inhibition, % at 6.75 µM; 340,000 tested, 0.99% active;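 active = inhibition above the mean over all tested compounds plus 3 SD, cut at about 4.2% in these data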;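 note: 0% = DAX1-transfected cells with DMSO and 100% = empty-vector control cells with DMSO; inhibition shows as a rise in luminescence from relieved DAX1 repression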
Target sequence (P51843 207-470 limits assumed): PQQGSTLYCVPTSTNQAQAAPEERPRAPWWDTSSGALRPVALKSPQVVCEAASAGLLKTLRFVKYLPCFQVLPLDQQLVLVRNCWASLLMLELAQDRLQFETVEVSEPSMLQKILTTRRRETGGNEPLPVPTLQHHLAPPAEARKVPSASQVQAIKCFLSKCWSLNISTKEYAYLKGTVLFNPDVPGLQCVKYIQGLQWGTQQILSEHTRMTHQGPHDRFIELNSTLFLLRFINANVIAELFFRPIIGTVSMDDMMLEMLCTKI
hgDAF12 agonist: activates the H. glycines DAF-12 receptor ligand-binding domain; HEK293 GAL4-hgDAF12 UAS-luciferase reporter, agonist luminescence; normalized to butyrate control; 370,000 tested, 1.8% active; activation, % at 6.8 µM;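 active = activation above a cutoff set at the mean of all screened compounds plus 3 SD, cut at about 10% in these data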;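 note: 0% = DMSO wells and 100% = sodium butyrate wells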
* marks the source's active call; other numbers are inactive results; . = not tested or not shown. Hits are enriched below; roughly 4.8% of the tested compounds scored in any of these assays.

SMILES | ssDAF12 agonist | hcDAF12 agonist | SMARCA2 act | DAX1 inh-1 | DAX1 inh-2 | hgDAF12 agonist
CC(=O)Nc1cccc(NC(C)=C(C#N)C#N)c1 | -1 | 0 | -2 | 0 | -1 | 1
O=S(=O)(CCN1CCOCC1)c1ccc(Oc2ccc(S(=O)(=O)CCN3CCOCC3)cc2)cc1 | -2 | -2 | -3 | -1 | -2 | -5
O=C(Nc1ccc(CN2CCOCC2)cc1)c1ccc2ccccc2c1 | 0 | 2 | 2 | 2 | 0 | 13*
O=C(NC1CCCC1)C1CCN(S(=O)(=O)c2cccc3cccnc23)CC1 | -1 | 0 | -2 | 0 | 1 | 0
C/C(=N/NC(=O)c1cccs1)c1cccc(NC(=O)C2CC2)c1 | 0 | 5 | 2 | 4.2* | 1 | 13*
Cc1ccc(Cl)cc1N1CCN(C(=O)C2CCC(=O)N2C(C)C)CC1 (stereo not given) | 1.7* | 0 | -1 | 1 | 0 | 2
CCOC(=O)c1sc(NCc2ccco2)c(-c2nc3ccccc3s2)c1N | 0 | 6.2* | 5 | 0 | 1 | 4
COc1cc2c(=O)n(CCC(=O)NCC3CCCO3)c(=O)n(CC(=O)c3ccc(Cl)cc3)c2cc1OC (stereo not given) | -2 | 0 | 3 | 0 | 5.3* | -1
Cc1ccc(NC(=O)c2ccc3c(c2)nnn3C)cc1 | -1 | 2 | 0 | 1 | 0 | 4
Cc1ccc(N/C(N)=N/c2nc(CSc3ccccn3)cc(=O)[nH]2)c(C)c1 | -2 | -2 | -5 | 0 | 0 | 1
Cc1nn(CSc2c(F)c(F)c(F)c(F)c2F)c(C)c1[N+](=O)[O-] | -1 | 0 | 4 | -2 | 0 | 2
CCOC(=O)CSc1ccc(-c2nc3ccccc3[nH]2)cn1 | -1 | -1 | 0 | -1 | 2 | 5
CCCCc1nc2cc(C(=O)N3CCC(OC)CC3)ccc2o1 | -1 | 3 | 3 | 1 | 2 | 3
CCN1CCN(Cc2ccc(NC(=O)Nc3ccc(OC)cc3)cc2)CC1 | -1 | 0 | 5 | 0 | 4.3* | 9
O=C(CNS(=O)(=O)c1ccc(Br)cc1Cl)OCC(=O)N1CCCC1=O | -1 | -1 | 0 | 0 | 1 | 1
Cc1ccc(N(C)S(=O)(=O)c2cc(-c3cnc(C4CC4)o3)ccc2C)cc1 | -1 | 1 | -1 | 2 | 1 | 3
COc1ccnc(CS(=O)c2nc3cc(C(O)(F)F)ccc3[nH]2)c1OC (stereo not given) | 0 | 6.1* | 0 | 0 | 0 | 3
C=CC(=O)NC(C)(C)Cc1ccccc1 | -1 | -2 | -1 | 0 | 1 | -2
CCCc1cc(C(=O)NCCc2ccccc2)no1 | -1 | 4 | 2 | 4 | 0 | 11*
COc1ccc(NC(=O)C(c2cc3ccccc3o2)n2c(=O)c(-c3cc4ccccc4[nH]3)nc3ccccc32)cc1 (stereo not given) | 1.3* | 5.8* | 3 | 0 | . | 3
Cn1nccc1C(=O)Nc1sc2c(c1C#N)CCCC2 | -1 | 1 | -1 | 4.3* | 0 | 7
Cc1ccc(NC(=O)c2cnn(-c3ccccc3)c2C)cc1 | 1.1* | 4 | 2 | 2 | 2 | 11*
COc1ccc2nc3sc(C(=O)NCCN4CCc5ccccc5C4)cc3cc2c1 | 0 | 5 | 6 | 1 | -1 | 12*
CC1=C(C)NC(=S)SC1 | -1 | 5.6* | -3 | 0 | 1 | -1
CCn1c(=O)c2cc(C(=O)NCC(OC)OC)sc2c2ccccc21 | -1 | -2 | -2 | 0 | 6.2* | -2
COc1ccc(N2CCN(C(=O)COC(=O)/C=C/c3ccc(OC(F)F)cc3)CC2)cc1 | 0 | -1 | -2 | 0 | 0 | 1
Cc1csc(NC(=O)/C=C/c2ccc3c(c2)OCO3)n1 | 1.1* | 4 | 2 | 4.6* | -2 | 15*
